Bioassay records (PubChem)
TWEAK Fn14 block – inhibitors of TWEAK-Fn14 interaction signaling; hit rate 2% among 360,000; inhibition, % at 10 µM; TWEAK-stimulated Fn14 reporter cells, luciferase luminescence, 8 h; in the data active means inhibition above about 50%
MITF TRPM1 inh – reduces MITF-dependent TRPM1 promoter luciferase signal; SK-MEL-5 TRPM1 promoter luciferase, 24 h; inhibition, % at 12.5 µM; hit rate 0.83% among 330,000; AID 488899;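 active means mean inhibition across replicates of 60% or more, whatever share of single replicates reaches that level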
TROY NFkB inh – TROY signaling inhibition | hit rate 0.98% among 360,000 | AID 1347056 | Q293 LMP1-TROYcd NF-kB luciferase reporter, 4 h | inhibition, % at 10 µM;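 active means compounds whose plate-normalised and pattern-corrected inhibition of the luciferase reporter signal at the single screening dose is 50% or more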
Peg3 prom inh – reduces Peg3 promoter-driven luciferase expression in HeLa; HeLa PEG-Prom luciferase reporter, luminescence, overnight; inhibition, % at 20 µM; hit rate 1.7% among 360,000; AID 588405;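 active means inhibition of at least 50% at 20 µM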
HIF-2a block – HIF-2a inhibition; 786-0 RCC cells HIF-2a reporter, luciferase luminescence, overnight; inhibition, % at 18.8 µM; hit rate 0.72% among 360,000;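 active means inhibition of the luminescence signal of 40% or more relative to plate controls, in a single-dose primary screen at 18.75 µM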
LMP1 NFkB inh – reduces LMP1-driven NF-kappaB luciferase signal; LMP1-induced NF-kappaB luciferase reporter cells, luminescence; inhibition, % at 12.5 µM; hit rate 0.69% among 350,000; AID 504558; in the data active means inhibition above about 41%
Mdm2 MdmX conf – Mdm2/MdmX (human) interaction inhibition, confirmed; hit rate 99% among 740; shares compounds with HIF-2a block; AID 504601; SaOS-2 split-luciferase Mdm2/MdmX complementation, luminescence; inhibition, % at 8 µM;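 active means mean inhibition of the luminescence signal across two replicates at or above 26 percent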
HIF-2a conf – confirmation of HIF-2a inhibitors | hit rate 56% among 1,800 | inhibition, % at 18.8 µM | 786-0 RCC cells, HIF-2a luciferase reporter luminescence, overnight | shares compounds with HIF-2a block | AID 651580;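 active means mean inhibition across four replicates of at least 40 percent at the single tested concentration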
HIF-1a cs – inhibits HIF-1a reporter, a counter-screen for HIF-2a inhibitors | inhibition, % at 18.8 µM | AID 651589 | MiaPaCa-2 HIF-1a luciferase reporter, desferoxamine, overnight | shares compounds with HIF-2a block | hit rate 72% among 1,800;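 active means mean inhibition of the reporter signal across four replicates at the single tested dose of 50% or more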
Hits are given with their value; – = inactive; · = no result shown. Only some compounds are listed: those with a hit (about 4% of all), similar ones and a draw of the others.

SMILES	TWEAK Fn14 block	MITF TRPM1 inh	TROY NFkB inh	Peg3 prom inh	HIF-2a block	LMP1 NFkB inh	HIF-2a conf	HIF-1a cs	others
O=C1CN(S(=O)(=O)c2cc(Br)ccc2Br)CCN1	–	·	–	–	–	–	·	·
O=S(=O)(CCSc1nc2ccccc2o1)c1nc2ccccc2s1	91	–	67	–	57	–	70	90
COc1cccc(-n2nc(C#N)c(Cl)cc2=O)c1	–	91	83	108	96	–	·	·	Mdm2 MdmX conf=104
CCN(CC)CCN1C(=O)/C(=C\c2ccc(Cl)c([N+](=O)[O-])c2)SC1=Nc1ccc(OC)cc1	99	94	74	102	96	–	54	104
COc1ccc(-c2cnc3c(NC(C)=O)cc(-c4ccc(C(=O)N5CCOCC5)cc4)cn23)cc1OC	–	·	–	–	41	·	–	–
N#Cc1c(NC(=O)CSc2ncn[nH]2)sc2c1CCCCC2	75	80	–	–	90	–	96	70
CN(C(=S)NC(=O)c1ccccc1)C1CCCCC1	–	–	–	–	50	–	–	–
COc1ccc2c(c1)c(C(C)=O)c(C)n2-c1ccc(C(C)=O)cc1	–	–	–	–	–	–	·	·
Cc1ccc(Sc2c(C=O)c3ccccc3n2C)cc1	69	–	52	–	–	–	·	·	Mdm2 MdmX conf=91
Cc1cc(Cl)ccc1C(=O)C1CCCN(C(=O)c2cncs2)C1 (stereo not drawn)	–	–	–	–	–	–	·	·
CCOC(=O)c1cc(-c2csc(-c3ccc(C(C)(C)C)cc3)n2)on1	–	–	–	–	57	–	58	–
CN1OC[C@@H]2CN(Cc3cc(Cl)cc(Cl)c3)[C@H](c3cccc(-c4ccccc4)c3)C[C@@H]21	–	–	–	–	–	–	·	·
Cc1c(NC(=O)C(c2ccccc2)c2ccccc2)cccc1C(=O)O	–	–	–	–	–	–	·	·
COC(=O)COc1ccc(S(=O)(=O)N2CCN(c3ccc(F)cc3)CC2)cc1	–	–	–	–	46	–	–	–
CCCCN(C)c1c(C)nc2ccc(C(=O)N(C)Cc3ccco3)cn12	–	·	–	–	–	·	·	·
COCCCNC(=O)c1csc([C@H]2C[C@H](O)[C@@H](CO)O2)n1	–	·	–	–	–	·	·	·
CCC(=O)c1ccc(OCC(O)CNCCc2ccc(Cl)cc2)cc1 (stereo not drawn)	–	–	–	–	–	–	·	·
CCOc1ccc(OCc2cccc(C(=O)N3CCCCCC3)c2)cc1	–	–	–	–	44	53	–	–
COc1ccc(OC)c(S(=O)(=O)ON2C(=O)c3ccccc3C2=O)c1	–	–	–	54	57	–	60	–
Clc1ccc(-c2ccnc(Oc3cc(Cl)ccc3Cl)n2)cc1	–	–	–	–	–	–	·	·
CCN(CC(=O)Nc1cccc(Br)c1)Cc1nc2ccccc2c(=O)[nH]1	–	–	–	–	42	–	–	–
O=C(Nc1ccc(N2CCN(C(=O)c3cccs3)CC2)c(Cl)c1)c1ccco1	–	–	–	–	–	–	·	·
Cc1ccc(NC(=O)c2nc(S(=O)(=O)Cc3ccccc3C)ncc2Cl)cc1C	83	78	86	108	93	–	·	·	Mdm2 MdmX conf=103
O=C(Nc1nc2c(s1)CN(Cc1ccccc1)CC2)c1cccc(S(=O)(=O)N2CCc3ccccc32)c1	–	–	–	–	–	–	·	·
O=C(COC(=O)C1CC2CCCC(C1)C2=O)Nc1ccccc1 (stereo not drawn)	–	–	–	–	–	–	·	·
SMILES	TWEAK Fn14 block	MITF TRPM1 inh	TROY NFkB inh	Peg3 prom inh	HIF-2a block	LMP1 NFkB inh	HIF-2a conf	HIF-1a cs	others
CC1(C)Cc2c(sc(NC(=O)COc3cccc4ccccc34)c2C#N)C(C)(C)N1	–	–	–	90	49	–	–	53	Mdm2 MdmX conf=103
COc1cccc(-n2nc(C(N)=O)c(O)cc2=O)c1	–	–	–	–	–	–	·	·
COc1ccc(NC(=O)c2cc(C3CCCCN3S(=O)(=O)Cc3ccccc3)on2)c(C)c1 (stereo not drawn)	–	·	–	–	–	·	·	·
COc1ccc(-c2cn(CCN)c(-c3ccncc3)n2)cc1	–	–	–	–	–	–	·	·
COc1ccc(OC)c(S(=O)(=O)CC(O)CS(=O)(=O)c2ccccc2)c1 (stereo not drawn)	–	–	–	–	–	–	·	·
Oc1ccc(N=Nc2ccc3c(c2)OCCO3)c2cccnc12	–	65	76	–	–	60	·	·	Mdm2 MdmX conf=89
Cc1cc(S(=O)(=O)Nc2nc(CN3CCOCC3)nc3sc4c(c23)CCC4)ccc1F	–	–	–	–	–	–	·	·
Cc1occc1C(=O)N/N=C/C=C/c1ccc(N(C)C)cc1	–	–	–	–	–	–	·	·
Cn1c(-c2ncc(F)cc2F)cc2onc(-c3c(F)cccc3Cl)c2c1=O	–	–	–	–	–	–	·	·
Cc1nc(/C(=N/O)C(N)=O)cs1	–	–	–	–	45	–	–	–
CCCn1c(SC(C)C(=O)NCC2CCCO2)nc2sc3c(c2c1=O)CCC3 (stereo not drawn)	–	–	–	–	–	–	·	·
COc1ccc(Cl)cc1C(=O)NCCN(C)C	–	–	–	–	–	–	·	·
COc1ccc(C(CC(=O)c2ccc(C)cc2)C(C#N)C#N)cc1OC (stereo not drawn)	88	–	–	93	56	–	–	105
CSCCC(NC(=O)c1ccccc1Br)C(=O)NNC(=O)c1cc(C)oc1C (stereo not drawn)	–	–	–	–	–	–	·	·
O=C1CC(N2CCN(S(=O)(=O)c3ccccc3F)CC2)C(=O)N1c1ccccc1F (stereo not drawn)	–	–	–	–	–	–	·	·
c1c2c(cc3sc(N4CCOCC4)nc13)OCCO2	92	–	55	–	55	62	63	–
COc1ccc(-c2cc(-c3ccccc3)c(C#N)c(S(C)(=O)=O)n2)cc1	–	–	–	104	88	–	–	85
N/C(=N\OC(=O)c1ccccc1[N+](=O)[O-])c1ccccn1	–	–	–	–	–	–	·	·
COc1ccc(OCCNC2CCCC2)cc1	–	–	–	–	–	–	·	·
O=C(NNc1nc2ccccc2o1)c1ccccc1	–	·	–	–	47	·	80	–
C[C@]1(CC/C(=C/CO)CO)[C@H](C=O)CC[C@@]23COC(=O)C2=CCC[C@@H]31	–	·	–	–	–	·	·	·
O=C(O)c1ccc(N/N=C/c2c[nH]c3ccccc23)cc1	–	–	53	67	51	–	78	60
CCOc1cc(/C=C2\CN(CC)C/C(=C\c3ccc(O)c(OCC)c3)C2=O)ccc1O	100	93	–	110	93	–	·	·	Mdm2 MdmX conf=102
